Results reported in PubChem BioAssay AID651821 (The Scripps Research Institute Molecular Screening Center, 2012).
In all, about 370,000 compounds went through this assay and about 4,700 (1.3%) were called active.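 The calls were made as follows: active = inhibition above the plate cutoff, the mean of all test compounds on that plate plus 3 SD (cut at about 35% in these data); inactive = the rest.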 This excerpt belongs to a sample that is enriched for actives.

Assay: small molecules binding CAG repeat RNA – biochemical, fluorescence, primary screen (AID 651821);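 also: 0% = DMSO alone and 100% = 100 µM mitoxantrone as full dye displacement; higher means more dye released from RNA so lower well fluorescence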
Settings: r(CAG) RNA repeat, TO-PRO-1 dye displacement fluorescence; at 3 µM; stronger effect = higher value

inhibition, active:
Cc1ccc(Nc2nc(CSc3nnnn3-c3ccccc3)cc(=O)[nH]2)cc1 46.6%, CCOc1ccc(-n2c(SCC(=O)Nc3cc(C(=O)O)ccc3Cl)nc3ccccc3c2=O)cc1 46.3%, N#Cc1c(-c2ccccc2)nc(SCc2cccc(C(F)(F)F)c2)[nH]c1=O 91.1%, O=c1oc2ccccc2cc1-c1csc(Nc2ccc(O)cc2)n1 38.9%, O=C(O)c1ccc2c(c1)C(=O)N(c1ccc(/C=C/C(=O)c3ccccc3)cc1)C2=O 46.3%, CC(=N\NC(=O)c1cc(Br)ccc1O)/C(=N/O)C(=O)Nc1ccccc1 36.5%, C=CC1=C(C(=O)O)N2C(=O)[C@@H](NC(=O)/C(=N/OCC(=O)O)c3csc(N)n3)[C@H]2SC1 50.2%, Cc1ccc(Cn2c(SCC(=O)N/N=C/c3ccccc3OCC(=O)O)nc3ccccc32)cc1 50%, CCC(C)Cn1c(O)cc2nn(-c3nc4ccccc4s3)c(=O)c-2c1C (stereo unspecified) 56.8%, COc1ccc(C(CNC(=O)c2cccc(S(=O)(=O)Nc3ccccc3Cl)c2)N2CCOCC2)cc1 (stereo unspecified) 46.8%, COc1ccc(S(=O)(=O)NCCc2c[nH]c3ccccc23)cc1OC 35.2%, CSc1ccc(C=Nn2c(-c3ccc(F)cc3)n[nH]c2=S)cc1 45.4%, CCc1nnc(NS(=O)(=O)c2ccc(NC(=S)NC(=O)/C=C/c3cccs3)cc2)s1 83.9%, COc1cccc(/C=N/Nc2ccc(S(=O)(=O)Nc3ccccc3C(=O)O)cc2[N+](=O)[O-])c1O 93.8%, COc1ccc(NS(=O)(=O)c2cc(NC(=O)CC(=O)c3ccc([N+](=O)[O-])cc3)ccc2C)cc1 42.4%, CCc1ccc(N2CC(C(=O)Nc3ccc(S(=O)(=O)Nc4nccs4)cc3)CC2=O)cc1 (stereo unspecified) 50.1%, O=S(=O)(Nc1ccc(O)c2ccccc12)c1ccc(OC(F)(F)F)cc1 39%, CC(C)c1ccc(Nc2nnc(SCC(=O)c3nnc(-c4ccccc4)o3)s2)cc1 50.7%, Cc1ccc(S(=O)(=O)N2[C@@H](c3cccc4ccccc34)C(C(=O)O)=C[C@H]2C(C)(C)C)cc1 50.6%, CCSc1nsc(NC(=O)Nc2cccc(C(C)=O)c2)n1 62.7%, O=C(CCc1ccccc1Cl)Nc1ccc(S(=O)(=O)Nc2nccs2)cc1 44%

inhibition, inactive:
CCOc1ccc2ccccc2c1/C=N/NC(=O)c1c(C)cc(C)[nH]c1=O 0.65%, COc1ccc(CNC(=O)CN(Cc2ccccc2Cl)C(=O)c2csnn2)cc1 3.39%, COc1ccc(NC(=O)CSc2nnnn2-c2cccc(OC)c2)cc1 1.33%, CN(c1ccccc1)S(=O)(=O)c1ccc(C(=O)NCc2cccnc2)cc1 2.25%, CCC(c1ccc(NC(=O)OC(C)(C)C)cc1)c1cc(OC)cc(OC)c1 (stereo unspecified) 3.19%, Cc1cccc(OCC(=O)NC2CC(C)(C)NC(C)(C)C2)c1 0.76%, CC(=O)Nc1ccc(OC[C@@H](O)CN2CCC(C(O)(c3ccccc3)c3ccccc3)CC2)cc1 -1%, CCN1N=C(c2ccccc2)CCC1=O -0.41%, O=C1CC[C@@H](COc2ccc3[nH]cc(-c4ccccc4)c3c2-c2ccccc2)N1 6.86%, Cc1nnc(SCC(=O)NCc2cccs2)[nH]c1=O 1.73%, COc1ccc(Cn2ccc3ccc(-c4ccc5ccn(Cc6ccccc6C)c5c4)cc32)cc1 15.1%, COC(=O)[C@H](C(C)C)N(CCCc1cn(Cc2ccccc2)nn1)S(=O)(=O)c1ccc(F)cc1Br 2.97%, CCOc1ccc(-c2n[nH]c(=S)n2/N=C/c2cc3c(cc2[N+](=O)[O-])OCO3)cc1 4.13%, CCS(=O)(=O)c1ccc(C(=O)NC)c(Cl)c1Cl -0.44%, CCCn1c(C)cc(-c2csc(NC(=O)CCc3nc4ccccc4c(=O)[nH]3)n2)c1C 24.8%, Cc1cc(=O)[nH]c(SCC(=O)Nc2ccc(F)cc2F)n1 7.71%, CCOC(=O)C(NC(=O)CC(C)C)(Nc1sc2c(c1C(N)=O)CCCC2)C(F)(F)F (stereo unspecified) -6.2%, COC(=O)CCCC1=CC2=C(c3ccccc3)C(=O)C(C)(OC(=O)C3CCCC3)C(=O)C2=CN1c1ccc(OC)cc1 (stereo unspecified) 6.99%, Cc1ccc2nc(-c3ccc(CN4CCC(n5cc(-c6ccccc6)[nH]c5=O)CC4)cc3)c(-c3ccccc3)nc2c1 9.33%, Nc1ncnc2c1ncn2[C@@H]1O[C@H](C(=O)N[C@@H](CCc2ccccc2)C(=O)N2CCCN(Cc3cccs3)CC2)[C@@H](O)[C@H]1O 1.07%, NC(=O)c1ncn([C@@H]2O[C@H](C(=O)O)[C@@H](O)[C@H]2O)n1 1.22%, COc1ccc(-n2c(SCC(=O)NC3CCCC3)nnc2-c2ccncc2)cc1 3.34%, COC(=O)[C@]12C[C@H](CC(=O)NCc3ccc(OC)c(OC)c3)C(=O)N(Cc3ccccc3)C1=C[C@H](C(C)C)O[C@@H]2C1CC1 1.35%, O=C(O)C1CCCN1S(=O)(=O)c1ccc(Br)cc1 (stereo unspecified) -0.5%, COC(=O)[C@]12C[C@H](CC(=O)NCc3ccc(C)o3)C(=O)N(CCC3=CCCCC3)C1=C[C@H](C(C)(C)C)O[C@@H]2C 0.73%, Nn1c(SCC(=O)Nc2ccc(S(N)(=O)=O)cc2)nnc1-c1n[nH]c2c1CCC2 3.81%, CC(c1ccc(N)cc1)c1cn(C)c2ccccc12 (stereo unspecified) 7.15%, CCOC(=O)C[C@H]1c2ccc(C(F)(F)F)cc2S(=O)(=O)N1c1ccccc1 4.3%, COc1ccc(C2=CN(Cc3ccccc3)C(c3ccc(OC)cc3)CC2=O)cc1 (stereo unspecified) 2.54%, Cc1ccc(C(=O)c2ccc(N3CCN(C)CC3)c([N+](=O)[O-])c2)cc1 -0.77%, O=C(Nc1nc2ccc(Cl)cc2s1)c1cc(-c2ccc(Cl)cc2)nc2ccccc12 7.74%, O=C(NCc1ccccc1)[C@H]1CCCN1C(=O)[C@H]1CCCN1C(=O)c1cc(F)cc(F)c1 -2.08%, CCc1nnc(NC(=O)C2CCCN2S(=O)(=O)c2ccccc2)s1 (stereo unspecified) -1.9%, Cc1ccc(S(=O)(=O)N2CCN(C(=O)c3ccccc3-c3nc4ccccc4s3)CC2)c(C)c1 -1.03%, Cn1c(CNc2nc(-c3ccccc3)cs2)nnc1SCC(=O)c1ccccc1 8.83%, COc1cc(NC(=O)C2=CC(c3ccco3)=NS(=O)(=O)N2C)cc(OC)c1OC 1.85%, CC(c1c[nH]c2ccccc12)c1c(-c2ccccc2)n(C)c2ccccc12 (stereo unspecified) 8.54%, CC1(C(=O)NS(=O)(=O)c2ccc(Cl)cc2)CCN1C(=O)CC1CCCC1 (stereo unspecified) 9.21%, CC(=O)OC1CCC2(C)C(=CCC3C4CC(=O)N(O)C(=O)C4(C)CCC32)C1 (stereo unspecified) 5.82%, CSc1ccc(Oc2cccc3c2S(=O)(=O)N([C@H](C)c2ccccc2)C[C@@H](COCc2ccccc2)O3)cc1C 5.63%, COC(=O)C1=C(C)N(Cc2cccc(C(F)(F)F)c2)C(=NCc2ccccc2)NC1c1ccccc1C(F)(F)F (stereo unspecified) 4.41%, CN(C)C(=O)N1CCN(C(=O)[C@@H](Cc2ccccc2)NC(=O)[C@H]2O[C@@H](n3ccc(N)nc3=O)[C@H](O)[C@@H]2O)CC1 2.21%, COc1ccccc1-c1ccc([C@@H]2C[C@H]3[C@H](CON3C)CN2S(=O)(=O)c2cc(Cl)cc(Cl)c2)cc1 5.7%, CCC1CCCCN1C(=S)NC(=O)c1ccco1 (stereo unspecified) 0.91%, c1ccc(Cc2c(-c3ccco3)nc3c4ccccc4ccn23)cc1 13.8%, O=C(NC(=S)N1CCc2ccccc21)c1ccco1 0.88%, Cc1ccnc(NS(=O)(=O)c2ccc(NC(=O)c3oc4ccccc4c3C)cc2)n1 33.1%, C[C@H](CO)N1C[C@H](C)[C@@H](CN(C)C(=O)Nc2ccccc2F)OCc2cn(nn2)CCCC1=O 0.24%, Cn1cc(S(=O)(=O)Nc2ccc(Cl)cc2Cl)c(=O)n(C)c1=O 1.76%, C[C@@H]1ON(C)[C@H]2C[C@H]3c4cc(N5CCOCC5)ccc4CCN3C[C@@H]12 0.67%, COc1ccc(N2CCN(CCNS(=O)(=O)c3ccc(Cl)s3)CC2)cc1 -0.11%, C=CCN1C(=O)[C@@H](CC(=O)NCC2CCCCC2)[C@]2(C(=O)OC)CCCCC=C12 2.39%, Cc1ccc(C)c2c1cc(C)c1nnc(SCC(=O)Nc3cccc(C(=O)O)c3)n12 2.06%, O=C(NCc1ccccc1)[C@H]1CCCN1C(=O)[C@@H]1CCCN1C(=O)c1ccc(Cl)cc1Cl 1.95%, C/C(CC(=O)N1CCN(C=O)CC1)=N\NC(=O)c1ccc(Br)cc1 0.43%, CC1CCN(S(=O)(=O)c2nnc(NC(=O)COc3ccccc3F)s2)CC1 8.39%, Cc1nc(NC(=O)C(C)(C)C)sc1[N+](=O)[O-] 2.08%, CCC(CC)C(=O)Nc1ccc(S(=O)(=O)Nc2nccs2)cc1 3.15%, CC1CN(S(=O)(=O)c2ccc(C(=O)Nc3sccc3C(N)=O)cc2)CC(C)O1 (stereo unspecified) 11.2%, Cc1ccc(S(=O)(=O)NC(=O)COc2ccccc2C)cc1 1.07%, CCOc1ccc(-n2c(SCC(=O)Nc3cc(C)c(NC(=O)c4ccccc4)cc3OC)nnc2-c2cccs2)cc1 10.2%, Cc1oc2c(C)c3oc(=O)c(CC(=O)N[C@@H](CC(C)C)C(=O)N[C@@H](Cc4ccccc4)C(=O)O)c(C)c3cc2c1C 15.8%, OC(c1ccccc1)c1nc(/C=C/c2ccc(C(F)(F)F)cc2)cs1 (stereo unspecified) 3.22%, COC(=O)C1=C(C)NC(=S)NC1c1ccc(OC)cc1 (stereo unspecified) 1.6%, COCc1c(C(=O)N/N=C(\C)c2ccncc2)nnn1-c1nonc1N -1.16%
